Out of some 290,000 compounds screened, about 27,000 (9.3%) were called active. The sample holds actives, similar compounds and a random draw of the others, so the mix is not that of the screen. A number with no mark means an inactive call. Rule as the data show it: active = inhibition mostly above about 28% (no sharp cut-off); inactive = mostly below about 43%.

The nature of the assay: A qHTS for Small Molecule Inhibitors of Shiga Toxin. Also: 0% is about no effect. As to conditions: Vero cells, Shiga toxin protein synthesis inhibition reporter; at 38.7 µM, active compounds read high. (In general: In qHTS, concentration-response curves come from the screen itself.)
As for `CCNS(=O)(=O)c1ccc(NC(=O)c2cncc(Br)c2)cc1`, the inhibition (commonly the drop in the measured response relative to a control, in per cent) is -9.77%.
For `Cc1ccc(C(=O)NCCNC(=O)c2ccccc2)cc1` the value was -8.28%.
For `CCN(CC)/[N+]([O-])=N/Oc1cc(O/[N+]([O-])=N/N2CCCC2CO)c([N+](=O)[O-])cc1[N+](=O)[O-]` (stereo not given) the value was -5.78%.
For `O=C(NCC(=O)N1CCN(c2ccccc2O)CC1)c1ccc2ccccc2c1` the value was 22.1%.
For the molecule `COc1ccc(C(=O)NC(C)CCc2ccccc2)c(OC)c1` (stereo not given), the inhibition is 22.2%.
For `Cc1ccc(-n2nc(C)c(/C=N/NC(=O)c3cccs3)c2Cl)cc1`, the inhibition was 41% (active).
The value for `c1ccc(-n2nc3ccccc3n2)cc1` was 25.4% (active).
The value for `Cc1ccc(S(=O)(=O)N(C)c2nc3ccccc3n3c(C(C)C)nnc23)cc1` was 13.3%; that for `CCN(CC)S(=O)(=O)c1ccc(C(=O)N2CCN(C3=NS(=O)(=O)c4ccccc43)CC2)cc1` was 16.6%.
Turning to `Nc1ccccc1SCc1cc([N+](=O)[O-])cc2c1OCOC2`, the inhibition is 62% (active).
The value for `CC(=O)N1C(=O)C2(Nc3ccccc3N2)c2ccccc21` was -7.58%; that for `CCOc1ccc(N/C=C/C(=O)c2ccccc2)cc1` was 69.8% (active); that for `Cc1ccccc1CSCCNC(=O)c1ccc(N(C)S(=O)(=O)c2ccccc2)cc1` was -13.5%.
`O=C(Nc1ccccc1)OCc1cc(-c2ccc(Cl)cc2)on1`: the inhibition was -25%.
For `CCC(=O)N1CCCc2ccccc21` the value was 14.2%.
For `CC(=O)Nc1cccc(C(=O)OCN2C(=O)c3ccccc3C2=O)c1` the value was -7.54%; for `COc1cc2cc(C(=O)N/N=C/c3cccc(OC)c3OC)[nH]c2cc1OC`, 3.08%; for `Cn1ccc(NC(=O)Nc2ccc(Cl)cc2)n1`, 93% (active).
The value for `Cc1noc(C)c1CCC(=O)N1CCCC(CO)(Cc2ccccc2)C1` (stereo not given) was 98.7% (active).
On to `O=C(CCN1C(=O)c2ccccc2C1=O)NCCCn1ccnc1`, for which the inhibition is -4.06%.
The value for `Cc1ccc(NC(=O)CN(C)Cc2ccc(F)cc2)c([N+](=O)[O-])c1` was 19.4%; that for `COc1ccccc1-n1ccnc1SCC(=O)NC(C)(C)C` was 18.7%.
For `COc1ccc(/C=C(/NC(=O)c2ccccc2)C(=O)Nc2cccc(C(=O)O)c2)cc1` the value was -15.3%.
For `CCN(CC)CCN1C(=O)C(=O)/C(=C(/O)c2cnn(-c3ccccc3)c2C)C1c1cccs1` (stereo not given) the value was 79.5% (active); for `COc1ccc(C(=O)CC(=O)C(=O)Nc2cc([N+](=O)[O-])ccc2OC)cc1`, -3.5%; for `COc1ccc(/C=N/NC(=O)c2ccccc2)cc1OS(=O)(=O)c1ccccc1`, 59.1% (active).
With `Cc1cccc(-n2ncc(Cl)c(Cl)c2=O)c1`, the inhibition was -17.2%.
For `O=C(Oc1ccc(Br)cc1)c1cccnc1` the value was 22.6%; for `OCCCN1c2ccccc2Nc2nnc(-c3ccccc3)cc21`, 57.2% (active); for `Cc1ccc2c(c1)C1CN(C)CCC1N2C(=S)Nc1ccc(Cl)cc1Cl` (stereo not given), 14.7%.
For `COc1ccc(NC(=O)c2sccc2SCC#N)cc1` the value was 52.8% (active); for `COc1cccc(/C=N/Nc2ccc(Cl)nn2)c1`, 25.9%.
The value for `Cc1nn2c(=O)cc(COC(=O)c3ccc(NC(=O)C(C)(C)C)cc3)nc2s1` was 35.5%; that for `COc1cccc(C(O)c2nc3ccccc3n2C)c1` (stereo not given) was -5.57%.
Take `O=C(NC1=NCCS1)c1ccc(Cl)s1`: the inhibition is 149% (active).
Take `CCc1ccc(NC(=O)Nc2ccncc2)cc1`: the inhibition was 58.2% (active).
As for `COc1ccc(O[C@H]2C=C[C@@H](c3ccccc3)O[C@@H]2CO/N=C/C[C@@H]2C=C[C@H](OC(C)=O)[C@@H](COC(C)=O)O2)cc1`, the inhibition is 16.1%.
The value for `CC1COc2ccccc2N1C(=O)c1ccc(F)cc1` (stereo not given) was -4.1%; that for `CCN(CC)S(=O)(=O)c1ccc(N2CCN(C)CC2)c(NC(=O)Nc2ccccc2F)c1` was 19.8%.
The value for `Cc1cccc(N2C(=O)c3ccc(C(=O)Nc4cccc(C(=O)O)c4)cc3C2=O)c1` was 19%; that for `NC(=O)c1oc2ccccc2c1NC(=O)CS(=O)(=O)c1ccccc1` was 12.2%.
For `O=C(c1ccc2nc(N3CCOCC3)sc2c1)N1CCN(c2ccc(Cl)cc2)CC1` the value was -6.87%.
With `Cc1ccc(C(=O)N/C(=C\c2cn(S(=O)(=O)N(C)C)c3ccccc23)C(=O)N2CCCC2)cc1`, the inhibition is -2.9%.
For `COc1ccc(C2=NN(C(=O)CCC(=O)O)C(c3cccs3)C2)cc1OC` (stereo not given) the value was -6.96%.
The value for `CN(CCO)c1ccc(/C=N/Nc2nncc3ccccc23)cc1` was 41.9% (active).
For `CC(=O)N1c2ccc(S(=O)(=O)N3CCC(C(=O)NC4CCCCC4C)CC3)cc2CC1C` (stereo not given) the value was -11.2%; for `CC(=O)Nc1ccc(S(=O)(=O)N2CCC(C(=O)NC3CC3)CC2)cc1`, -3.15%; for `Cc1cc2nc(C)n(CCCNC(=O)Nc3ccccc3)c2cc1C`, 9%.
Turning to `COc1ccc2oc(=O)c(C(=O)N3CCCC3)cc2c1`, the inhibition was -3.3%.
As to `Cc1ccc(-c2cc(C(=O)N/N=C/C=C/c3ccco3)c3ccccc3n2)cc1C`, the inhibition is 92.8%.
For `O=C(O)CN1CCN(C(c2ccccc2)c2ccccc2)CC1` the value was -10.2%.
For `CCOC(=O)c1ccccc1CN1C(=O)c2ccccc2S1(=O)=O` the value was -3.65%.
Regarding `COc1ccc(S(=O)(=O)N(C)CC(=O)NCCCN2CCOCC2)cc1Cl`, the inhibition is -12.5%.
The value for `O=C(Nc1ccc(Cl)cc1)c1cccc(OC(=S)N2CCOCC2)c1` was 18%.
With `CC(C)S(=O)(=O)c1csc(NC(=O)Nc2ccc(Cl)cc2)c1Cl`, the inhibition is 37.4%.
The value for `CCN(CC)S(=O)(=O)c1ccc(N2CCCC2)c(NS(=O)(=O)c2cccs2)c1` was 21%.
As for `COc1ccccc1N(CC(=O)Nc1ccccc1C(=O)N1CCCC1)S(C)(=O)=O`, the inhibition is -2.57%.
For `O=C(c1cc(-c2ccncc2)nc2ccccc12)N1CCC2(CC1)OCCO2` the value was 11.7%.
The value for `O=C(NC1CCC(O)CC1)c1ccccc1OCc1ccc(F)cc1` (stereo not given) was -2.79%; that for `CNC(=O)c1sc(NCc2ccccc2OC)nc1C` was 4.08%; that for `Cc1cc(C)cc(N(CC(=O)NC2CCCC2)C(=O)CCC(=O)Nc2nccs2)c1` was 20.2%.
For `O=C(NCCc1cccc(F)c1)C1CCCN(c2nc3ccccc3s2)C1` (stereo not given) the value was -11.7%; for `COc1cccc(Oc2ccc(N)cc2)c1`, 33.2% (active).
As for `O=C(Nc1ccc(C2CC2(Cl)Cl)cc1)c1cccc([N+](=O)[O-])c1` (stereo not given), the inhibition is 76.3% (active).
The value for `COc1ccc(CNc2nc3c(c(=O)[nH]c(=O)n3C)n2Cc2ccccc2)cc1` was -4.35%; that for `Cc1ccc(Oc2cc(NC(=O)CCCn3nc(C)c([N+](=O)[O-])c3C)cc([N+](=O)[O-])c2)cc1` was 9.13%.
Consider `Cc1ccc(NC(=O)c2c(NC(=O)CCC(=O)O)sc3c2CCCCC3)cc1`, for which the inhibition is 42.9% (active).
The value for `COc1ccc(-c2noc(CSc3ccc(C)cc3)n2)cc1` was 14.3%; that for `Cc1ccc(NS(=O)(=O)c2ccc3c(c2)n(C)c(=O)c(=O)n3C)c(C)c1` was -7.48%.
The value for `COc1ccc(-c2nn(CCC#N)cc2C(=O)Nc2ccc(C(C)=O)cc2)cc1` was 25.5%; that for `CS(=O)(=O)Nc1cccc(C2=NN(C(=O)c3cccc(F)c3)C(c3cccs3)C2)c1` (stereo not given) was -7.67%; that for `CC(C)CNC(=O)C(=O)Nc1ccc(N(C)C)cc1` was 55.1% (active).
For `Cc1cc(NC(=O)CSc2nnnn2-c2ccc(F)cc2)no1`, the inhibition was 24.2%.
For the molecule `CCOC(=O)c1ccc(NC(=O)c2ccc(NC(=O)C3CCCO3)cc2)cc1` (stereo not given), the inhibition is 21.1%.
For `Cc1ccc2sc(N(CCN(C)C)C(=O)/C=C/c3cccs3)nc2c1C` the value was -3.15%.
For `COc1ccc(C2/C=C\CN(Cc3ccco3)C(C)C(=O)N2Cc2ccc(F)cc2)cc1` (stereo not given), the inhibition was -2.61%.
For `CCOc1ccc(NC(=O)[C@H](C)NC(=O)C2CC(=O)N(c3ccc(OC)cc3)C2)cc1` (stereo not given in full) the value was -4.28%; for `CCCC(=O)N=c1sc2cccc(F)c2n1C`, -7.62%; for `O=C(CSc1nnc(-c2ccccc2O)o1)NC1CCCCC1`, -7.64%.
The value for `O=C(Nc1ccccc1-c1ccccc1)c1ccccc1[N+](=O)[O-]` was 2.33%; that for `CCN(CC)S(=O)(=O)c1ccc(N2CC(C(=O)NCc3cccnc3)CC2=O)cc1` (stereo not given) was -5.91%; that for `O=C(c1c(F)cccc1F)N1CCN(c2ncc(Br)cn2)CC1` was -6.62%.
For `Cc1cccc2[nH]c(CN(C)C(=O)C3CCC(=O)N(CCc4ccccc4)C3)nc12` (stereo not given) the value was 17.9%.
Take `Cc1nn(C(C)C(=O)NCCC2=CCCCC2)c(=O)c2nn(-c3ccccc3)c(C)c12` (stereo not given): the inhibition was 18.5%.
For the molecule `CCCNC(=O)CCn1nc(-c2ccccc2)c2ccccc2c1=O`, the inhibition is -10.6%.
The value for `Cc1cc(C)n(-c2nnc(N3CCN(c4ccccc4)CC3)nn2)n1` was 35.7% (active); that for `COc1ccc(/C=N/NC(=O)c2ccncc2)cc1CN1CCCc2ccccc21` was -1.95%.
For `Cc1ccc(CSc2nc3[nH]ncc3c(=O)[nH]2)cc1` the value was 136% (active); for `O=C(Cn1nc(C(=O)O)c2ccccc2c1=O)Nc1ccc(F)cc1`, -3.59%.
The value for `COC(=O)c1cc(NS(=O)(=O)c2ccc3c(c2)c(=O)n(C)c(=O)n3C)cc(C(=O)OC)c1` was -1.69%; that for `Cc1cccc([C@@H]2[C@@H]3C(=O)N(C)C(=O)[C@@H]3[C@@H]3C(=O)Nc4ccccc4C(=O)N23)c1` was -2.83%.
Consider `CCC(C)C(NC(=O)C1CCC(=O)N1C(=O)OCc1ccccc1)C(=O)NC(C(=O)N1CCCC1C(N)=O)C(C)CC` (stereo not given), for which the inhibition is -2.25%.
For `CC(=O)c1c(C)oc2ccc(NS(=O)(=O)c3ccc(C(=O)O)cc3)cc12` the value was 18.1%; for `COc1ccc(/C=N/Nc2ncnc3sc4c(c23)CCCC4)cc1O`, 79.2% (active).
For `COC(=O)C1(C)NC(c2ccccc2OC)C2C(=O)N(c3ccccc3)C(=O)C21` (stereo not given) the value was -11.2%.

Source of the values: PubChem BioAssay AID2315 (National Center for Advancing Translational Sciences (NCATS), 2010).
